Reference: PubChem BioAssay (NCATS)
Results filed as inconclusive are left out. Calls of active or inactive are those of the source. Unless noted, the call rests on the fitted dose curve; in most records, active means well fitted curve in the direction sought with a large enough effect; inconclusive means small, poorly fitted or top-dose-only effect, or another doubt; inactive means no such curve, though single readings can be large; an effect the other way counts as inactive or inconclusive.

Columns and labels:
[1] = Cytometric Cell-Based qHTS for Inhibitors of the mTORC1 Signaling Pathway in MEF (Tsc2-/-, p53-/-) Cells (AID 2660);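 further: Tsc2 and p53 null MEFs carrying empty vector with compound for 24 h; percent of cells above a phospho-rpS6 to PI ratio cutoff in each well; series mostly up to about 38 µM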
In short: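 Readout: Alexa-488 phospho-rpS6 (Ser235/236) intensity divided by PI intensity, thresholded against 7.5 nM rapamycin wells and reported as % positive cells. PI cell count served as the viability measure. Compound exposure was 24 hrs at 37 degree Celsius.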

[2] = High Content Imaging Cell-Based qHTS for Inhibitors of the mTORC1 Signaling Pathway in MEF (Tsc2-/-, p53-/-) Cells (AID 2666);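 further: percent of cells scored positive for phospho-rpS6 Ser235/236 immunostaining by imaging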
In short: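 Inhibition of rpS6 phosphorylation is measured by immunofluorescence imaging in empty-vector Tsc2-/-, p53-/- mouse embryonic fibroblasts after 24 hrs compound exposure at 37 degree Celsius. Results are reported as % positive cells per well.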

[3] = High Content Imaging Cell-Based qHTS for Inhibitors of the mTORC1 Signaling Pathway in MEF Cells (AID 2667);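 further: Tsc2-/- p53-/- MEFs stably re-expressing wild-type Tsc2 exposed 24 h; series mostly up to about 38 µM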
In short: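 Fixed-cell imaging of phospho-S6 (Ser235/236, Alexa-488) after 24 hrs of compound treatment at 37 degree Celsius. Signal was normalized to Hoechst, and thresholds from the highest and lowest wells split cells into % active versus % non-active.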

[4] = Cytometry Cell-Based qHTS for Inhibitors of the mTORC1 Signaling Pathway in MEF cells (AID 2668);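 further: Tsc2-/- p53-/- mouse embryonic fibroblasts stably re-expressing wild-type Tsc2; percent cells positive for phospho-rpS6 Ser235/236 relative to propidium iodide stain; series mostly up to about 38 µM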
In short: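 WT MEFs (Tsc2-/-, p53-/- stably re-expressing WT Tsc2) in DMEM + 10% FBS received compounds 24 hrs after plating, for 24 hrs at 37 degree Celsius. Fixed cells stained with Alexa-488 anti-phospho-rpS6 Ser235/236 and propidium iodide; laser-scanning cytometry read-out.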

[5] = target: Ubiquitin carboxyl-terminal hydrolase 2 (Homo sapiens) (UniProt O75604); test: qHTS Validation Assay for Inhibitors of Ubiquitin-specific Protease USP2a Using CHOP2 as the Reporter (AID 463106)
Chain of Ubiquitin carboxyl-terminal hydrolase 2 (Homo sapiens) (O75604 whole entry, looked up): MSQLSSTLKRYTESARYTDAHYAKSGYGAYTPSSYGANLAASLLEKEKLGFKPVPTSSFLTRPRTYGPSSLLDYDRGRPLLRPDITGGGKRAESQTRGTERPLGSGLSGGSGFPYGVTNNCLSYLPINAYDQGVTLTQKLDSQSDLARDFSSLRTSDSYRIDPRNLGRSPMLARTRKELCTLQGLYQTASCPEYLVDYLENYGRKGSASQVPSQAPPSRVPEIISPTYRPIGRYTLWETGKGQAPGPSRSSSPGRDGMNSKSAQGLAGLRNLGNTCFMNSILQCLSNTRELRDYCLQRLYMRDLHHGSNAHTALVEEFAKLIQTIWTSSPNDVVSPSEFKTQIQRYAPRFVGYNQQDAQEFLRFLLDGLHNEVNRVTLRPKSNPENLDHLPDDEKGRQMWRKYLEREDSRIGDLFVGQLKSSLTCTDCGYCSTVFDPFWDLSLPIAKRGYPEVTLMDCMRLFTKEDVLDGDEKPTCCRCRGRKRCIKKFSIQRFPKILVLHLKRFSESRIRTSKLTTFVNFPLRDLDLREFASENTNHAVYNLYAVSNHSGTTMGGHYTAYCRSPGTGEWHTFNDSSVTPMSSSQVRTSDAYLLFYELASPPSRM
In short: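 Inhibition is expressed relative to NEM as the full-inhibition control, with concentration-response curves classed by fit quality, magnitude and activity. Enzyme (USP2 core, 10nM) meets 25nM Ub-CHOP2 after compound preincubation; readings are taken at 60min.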

[6] = target: DNA polymerase III PolC-type (Bacillus subtilis (strain 168)) (UniProt P13267); test: qHTS Validation Assay for the Inhibitors of DNA Replication in Gram-Positive Bacteria (AID 485295);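 further: PicoGreen fluorescence of double-stranded DNA made on primed circular M13 template; series mostly up to about 57 µM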
Chain of DNA polymerase III PolC-type (Bacillus subtilis (strain 168)) (P13267 whole entry, looked up): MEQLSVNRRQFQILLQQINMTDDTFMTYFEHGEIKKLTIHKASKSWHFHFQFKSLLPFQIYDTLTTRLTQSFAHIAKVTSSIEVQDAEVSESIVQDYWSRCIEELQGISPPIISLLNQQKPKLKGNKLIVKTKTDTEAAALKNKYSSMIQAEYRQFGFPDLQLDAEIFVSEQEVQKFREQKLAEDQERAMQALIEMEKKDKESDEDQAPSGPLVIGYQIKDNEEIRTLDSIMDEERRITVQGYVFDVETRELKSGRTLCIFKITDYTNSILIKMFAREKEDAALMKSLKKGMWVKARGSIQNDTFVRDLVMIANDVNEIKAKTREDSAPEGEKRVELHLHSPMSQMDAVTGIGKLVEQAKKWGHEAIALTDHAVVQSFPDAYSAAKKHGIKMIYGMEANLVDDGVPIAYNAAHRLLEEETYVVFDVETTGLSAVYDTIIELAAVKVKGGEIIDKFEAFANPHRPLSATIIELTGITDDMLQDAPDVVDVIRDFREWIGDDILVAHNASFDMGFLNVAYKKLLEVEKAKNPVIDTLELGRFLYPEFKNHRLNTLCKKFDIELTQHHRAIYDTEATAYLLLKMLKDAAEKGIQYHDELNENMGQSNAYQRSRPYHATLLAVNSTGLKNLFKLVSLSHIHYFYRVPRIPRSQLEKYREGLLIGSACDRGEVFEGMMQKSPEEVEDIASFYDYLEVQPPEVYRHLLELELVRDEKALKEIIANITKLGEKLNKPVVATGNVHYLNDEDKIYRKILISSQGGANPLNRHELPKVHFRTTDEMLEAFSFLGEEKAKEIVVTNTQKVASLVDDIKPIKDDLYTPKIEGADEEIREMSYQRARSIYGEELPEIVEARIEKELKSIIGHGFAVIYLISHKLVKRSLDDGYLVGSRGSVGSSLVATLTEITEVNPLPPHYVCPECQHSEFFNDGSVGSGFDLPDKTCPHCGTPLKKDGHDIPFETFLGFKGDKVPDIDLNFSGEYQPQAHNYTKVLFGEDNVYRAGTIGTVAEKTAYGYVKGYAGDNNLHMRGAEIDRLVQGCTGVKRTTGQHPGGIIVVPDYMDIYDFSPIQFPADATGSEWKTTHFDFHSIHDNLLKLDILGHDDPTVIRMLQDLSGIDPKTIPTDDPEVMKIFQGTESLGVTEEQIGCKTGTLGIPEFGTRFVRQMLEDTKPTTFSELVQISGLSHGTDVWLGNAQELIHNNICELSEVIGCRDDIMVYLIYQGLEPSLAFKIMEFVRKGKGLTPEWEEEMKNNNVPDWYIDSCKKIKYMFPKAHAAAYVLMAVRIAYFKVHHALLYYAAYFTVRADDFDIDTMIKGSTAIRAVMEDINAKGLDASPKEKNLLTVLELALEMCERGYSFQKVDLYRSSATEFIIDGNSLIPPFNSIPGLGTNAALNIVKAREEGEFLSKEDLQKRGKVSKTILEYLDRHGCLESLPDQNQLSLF
In short: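 Reconstituted B. subtilis holoenzyme (Pol III, beta clamp, SSB, primase) was preincubated with compound at room temperature, then given single-stranded circular M13Gori plus dNTPs and NTPs. EDTA-containing PicoGreen stopped the reaction, and dsDNA product was read by fluorescence.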

[7] = target: Tumor susceptibility gene 101 protein (Homo sapiens) (UniProt Q99816); test: qHTS Validation Assay for Iinhibitors of HIV-1 Budding by Blocking the Interaction of PTAP/TSG101 (AID 485342; calls by dose curve)
Chain of Tumor susceptibility gene 101 protein (Homo sapiens) (Q99816 whole entry, looked up, the tested form may be a part): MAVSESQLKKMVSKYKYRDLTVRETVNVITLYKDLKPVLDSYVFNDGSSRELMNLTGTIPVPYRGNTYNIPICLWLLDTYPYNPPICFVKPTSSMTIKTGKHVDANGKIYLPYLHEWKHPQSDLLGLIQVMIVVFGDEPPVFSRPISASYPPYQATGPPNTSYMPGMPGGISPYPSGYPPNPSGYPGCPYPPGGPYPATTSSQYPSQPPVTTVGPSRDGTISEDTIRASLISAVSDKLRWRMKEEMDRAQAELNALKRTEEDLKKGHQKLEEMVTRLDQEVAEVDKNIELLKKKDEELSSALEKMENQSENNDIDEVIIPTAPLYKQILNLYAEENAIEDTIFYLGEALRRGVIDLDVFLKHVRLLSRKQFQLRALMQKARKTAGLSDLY
In short: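 Tsg101 binding domain (10 uM final) in pH 7.5 HEPES/NaCl/Tween 20/EDTA/TCEP buffer was mixed with pin-transferred compounds, then FITC-labeled PTAP peptide (50 nM final) was added; after 20 min at r.t., fluorescence polarization was read.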

[8] = qHTS Validation Assay to Find Inhibitors of Chronic Active B-Cell Receptor Signaling (AID 485345; active means well fitted curve in the direction sought with a large enough effect in the main read-out, with a control signal flat, not every such curve was filed as active)
In short: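 TMD8 ABC-DLBCL cells with dox-inducible green luciferase–IκBα fusion and red native luciferase; compounds 46 uM–3 nM, 4 h at 37C with doxycycline in 0.5% FBS IMDM. Green/red ratio normalized to basal and 10 uM MG-132.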

[9] = Validation screen for small molecules that induce DNA re-replication in MCF 10A normal breast cells (AID 463097); further: nearly all actives have a fitted effect of over 60% in size; further: potency means the concentration at half of the fitted maximal effect
In short: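 Readout: Hoechst nuclear fluorescence intensity, 405 ex / 500-530 em, by scanning plate imager; re-replication scored as increase in nuclei with elevated DNA content. Cells exposed to compound 48 hr, 37 C, 5% CO2 beforehand.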

Measured: Potency

O=C(O)CCC/C=C\C[C@@H]1[C@@H](/C=C/[C@H](O)C2Cc3ccccc3C2)[C@@H](F)C[C@@H]1O
not listed: [9]
inactive: all other assays above

CC#CCOC(=O)c1c(C)nc2sc3c(c2c1N)CCC(O)C3 (stereo not given)
not listed: [9]
inactive: all other assays above

c1ccc(CN2CCC3(CCCc4ccccc43)CC2)cc1
not listed: [4]
inactive: all other assays above

COCc1nc2c([nH]1)c(=O)n(C)c(=O)n2CC(C)C
not listed: [2]
inactive: all other assays above

C#CCn1c(=O)c2c(ncn2C)n(C)c1=O
not listed: [2] | [8]
inactive: all other assays above

CCCCCCCCCC(=O)NC(CN1CCOCC1)[C@H](O)c1ccccc1 (stereo not given in full)
not listed: [3] | [4] | [9]
inactive: all other assays above

NC1(C(=O)O)CCc2cc(C(=O)O)ccc21 (stereo not given)
not listed: [2]
inactive: all other assays above

O=C(O)C1CCNCC1
not listed: [2]
inactive: all other assays above

O=c1[nH]c2ccccc2c2ccccc12
not listed: [2] | [8]
inactive: all other assays above

N#CC(=C(\N)Sc1ccccc1N)/C(C#N)=C(/N)Sc1ccccc1N
inactive: [1] | [2] | [5] | [6] | [7]
active: [9] 7.94 µM

C=CCN1CCc2c(cc(O)c(O)c2Cl)C(c2ccccc2)C1 (stereo not given)
not listed: [3] | [4] | [9]
inactive: all other assays above

C=CCN1CCc2c(cc(O)c(O)c2Br)[C@@H](c2ccccc2)C1
not listed: [3] | [4] | [9]
inactive: all other assays above

CCCCOC(=O)NS(=O)(=O)c1sc(CC(C)C)cc1-c1ccc(Cn2c(CC)nc3c(C)cc(C)nc32)cc1
inactive: [1] | [2] | [5] | [6] | [7]

OC[C@H]1NC[C@@H](O)[C@@H]1O
not listed: [2]
inactive: all other assays above

CC(C)(C)c1cc(/C=C(\C#N)C(N)=S)cc(C(C)(C)C)c1O
inactive: [1] | [2] | [5] | [6] | [7]
active: [9] 3.16 µM
